Measured values taken from the supplement of paper PMC8975748.
Structures can show the parent of a compound that is named as a salt.

System: Saccharomyces cerevisiae BY4741 SeMeCo community
Assay: z-score of subpopulation abundance vs DMSO median, subpopulation auxotrophic for UM; higher = larger share of this subpopulation than in DMSO controls
Settings: 10 µM; 24 h; SM minimal medium; subpopulation (auxotrophy): UM
Description: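 Fluorescent four-plasmid SeMeCo (self-establishing metabolically cooperating S. cerevisiae BY4741 community; plasmids pH-mRuby2, pL-mWasabi, pU-eCFP, pM-TagRFP657) was grown 24 h in minimal SM medium with each Selleck FDA-approved drug at 10 µM in 384-well plates. Cells were fixed and imaged by high-content confocal microscopy. For each auxotrophic subpopulation (and the prototroph), a z-score gives the deviation from the DMSO vehicle-control population median.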

Row | Structure (SMILES) | z-score of subpopulation abundance
1 | C=CC[C@]1(O)CC[C@H]2[C@@H]3CCC4=CC(=O)CCC4=C3C=C[C@@]21C [Altrenogest] | -0.72
2 | NCCc1c[nH]c2ccc(O)cc12 [Serotonin HCl] | -0.02
3 | C[CH2][Hg][S]c1ccccc1C(=O)[O-].[Na+] [Thimerosal] | 6.06
4 | NCC(O)c1ccc(O)cc1 (racemic) [(+,-)-Octopamine HCl] | -0.79
5 | C[N+](C)(C)CCCCCCCCCC[N+](C)(C)C [Decamethonium Bromide] | 0.35
6 | CC[C@@]1(O)C(=O)OCc2c1cc1n(c2=O)Cc2cc3ccccc3nc2-1 [Camptothecin] | 0.1
7 | CN[C@@H]1[C@@H](O)[C@@H](O[C@@H]2[C@@H](O)[C@H](O[C@H]3O[C@H]([C@@H](C)O)[C@@H](O)[C@H](O)[C@H]3N)[C@@H](N)C[C@H]2N)OC[C@]1(C)O [Geneticin (G418 Sulfate)] | -0.56
8 | CN1[C@@H]2C[C@@H](OC(=O)[C@H](CO)c3ccccc3)C[C@H]1[C@@H]1O[C@@H]12 [Scopolamine HBr] | -0.95
9 | CC(C)(O)C(Cl)(Cl)Cl [Chlorobutanol] | 0.14
10 | C=CN1CCCC1=O.II [Povidone iodine] | 0.16
11 | CN[C@@H]1[C@@H](O)[C@@H](O[C@@H]2[C@@H](O)[C@H](O[C@H]3O[C@H](CN)CC[C@H]3N)[C@@H](N)C[C@H]2N)OC[C@]1(C)O.CN[C@@H]1[C@@H](O)[C@@H](O[C@@H]2[C@@H](O)[C@H](O[C@H]3O[C@H]([C@@H](C)N)CC[C@H]3N)[C@@H](N)C[C@H]2N)OC[C@]1(C)O.CN[C@@H]1[C@@H](O)[C@@H](O[C@@H]2[C@@H](O)[C@H](O[C@H]3O[C@H]([C@@H](C)NC)CC[C@H]3N)[C@@H](N)C[C@H]2N)OC[C@]1(C)O [Gentamicin Sulfate] | -0.75
12 | CCOC(=O)Nc1ccc(NCc2ccc(F)cc2)cc1N [Retigabine 2HCl] | -0.52
13 | CN(C)[C@@H]1C(=O)C(C(N)=O)=C(O)[C@@]2(O)C(=O)C3=C(O)c4c(O)cccc4[C@@](C)(O)[C@H]3[C@H](O)[C@@H]12 [Oxytetracycline Dihydrate] | -0.39
14 | CC(=O)OCC1=C(C(=O)O)N2C(=O)C(N)C2SC1 (centres undefined) [7-Aminocephalosporanic acid] | 0
15 | Nc1nc(N)nc(NC2CC2)n1 [Cyromazine] | 0.57
16 | COc1ccc(C(CN(C)C)C2(O)CCCCC2)cc1 (centres undefined) [Venlafaxine HCl] | 0.66
17 | N[C@@H]1C[C@H]1c1ccccc1 [Tranylcypromine (2-PCPA) HCl] | -0.34

Row | Structure (SMILES) | z-score of subpopulation abundance
18 | Cn1cc(C2=C(c3cn(C4CCN(Cc5ccccn5)CC4)c4ccccc34)C(=O)NC2=O)c2ccccc21 | 0.73
19 | Oc1cccc2cccnc12 [8-Hydroxyquinoline] | -1.16
20 | O=C(O[C@H]1C[C@H]2CC[C@@H](C1)[N+]21CCCC1)C(O)(c1ccccc1)c1ccccc1 [Trospium chloride] | -0.43
21 | NC(=O)CN1CCCC1=O [Piracetam] | 0.74
22 | N#Cc1nn(-c2c(Cl)cc(C(F)(F)F)cc2Cl)c(N)c1[S+]([O-])C(F)(F)F (centres undefined) [Fipronil] | -0.68
23 | C[N+]12CCC(CC1)C(OC(=O)C(O)(c1ccccc1)c1ccccc1)C2 (centres undefined) [Clidinium Bromide] | -0.38
24 | CC(C)=CCOc1c2occc2cc2ccc(=O)oc12 [Imperatorin] | 0.52
25 | COc1ccc2[nH]cc(CCN)c2c1 [5-Methoxytryptamine] | 1.16
26 | CN(C)[C@@H]1C(=O)C(C(N)=O)=C(O)[C@@]2(O)C(=O)C3=C(O)c4c(O)ccc(Cl)c4[C@@](C)(O)[C@H]3C[C@@H]12 [Chlortetracycline HCl] | -0.66
27 | CN1C(=O)COc2c(C(=O)NC3CN4CCC3CC4)cc(Cl)cc21 (centres undefined) [Azasetron HCl] | 0.66
28 | CC1(C)SC2C(N)C(=O)N2C1C(=O)O (centres undefined) [6-Aminopenicillanic acid] | 0.97
29 | COc1cc2c(cc1OC)C1CC(=O)C(CC(C)C)CN1CC2 (centres undefined) [Tetrabenazine (Xenazine)] | -0.68
30 | COc1ccc(C(CN(C)C)C2(O)CCCCC2)cc1 (centres undefined) [Venlafaxine] | 0.35
31 | O=c1[nH]c2ccccc2n1CCCN1CCC(n2c(=O)[nH]c3cc(Cl)ccc32)CC1 [Domperidone] | 0.56
32 | CN(C)[C@@H]1C(=O)C(C(N)=O)=C(O)[C@@]2(O)C(=O)C3=C(O)c4c(O)cccc4[C@@](C)(O)[C@H]3C[C@@H]12 [Tetracycline HCl] | 0.64
33 | Cc1cc(C(C#N)c2ccc(Cl)cc2)c(Cl)cc1NC(=O)c1cc(I)cc(I)c1O (centres undefined) [Closantel] | -0.03
34 | C#C[C@]1(O)C=C[C@H]2[C@@H]3CCC4=CC(=O)CC[C@@H]4[C@H]3CC[C@@]21CC [Gestodene] | -1.14
